The source made the active and inactive calls. Unless noted, no rule for the calls is given here.
What was measured:
[1] = HepG2 liver cancer cell viability effects, profiling panel, resazurin fluorescence, 24 h, PK04 Diversity Set (AID 1172); settings: higher = more signal
[2] = basal S. cerevisiae growth modulation, no modifier, primary screen, OD600, strain BY4716, 24 h, basal condition (AID 1173); settings: OD600, 24 h, higher = more signal, called active from +8 up or from −8 down
[3] = MM1S myeloma cell viability, profiling panel, resazurin fluorescence, basal, 24 h, PK04 Diversity Set (AID 1174); settings: higher = more signal, called active from +8 up or from −8 down;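 also: MM1S multiple myeloma cell line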
[4] = target: Dihydroorotate dehydrogenase (quinone), mitochondrial (Plasmodium falciparum (isolate 3D7)) (UniProt Q08210); test: PfDHODH enzyme inhibitors, primary screen, biochemical, C-terminal His tag, absorbance 600 nm (AID 1175); settings: DCIP absorbance 600 nm, higher = more signal, called active from +8 up or from −8 down;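 also: recombinant parasite enzyme with a five histidine tag at its C terminus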
[5] = S. cerevisiae RM11-1a growth modifiers, primary screen, strain RM11-1a, OD600, basal, 24 h (AID 1177); settings: OD600, 24 h, higher = more signal, called active from +8 up or from −8 down;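 also: cultures grown under basal conditions with no added stressor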
[6] = E. coli acrAB mutant growth effects, primary screen, E. coli filamentation inducers, strain DRC39, OD650, 24 h (AID 1178); settings: higher = more signal, called active from +8 up or from −8 down;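 also: growth measured as culture turbidity by optical density at 650 nm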
[7] = E. coli acrAB mutant growth effects, primary screen, E. coli filamentation inducers, strain DRC39, OD650, 48 h (AID 1179);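 also: screen aims at cell division blockers that make cells filament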; settings: E. coli DRC39 delta-acrAB growth, higher = more signal, called active from +8 up or from −8 down
[8] = RPMI8226 myeloma cell viability, profiling panel, resazurin fluorescence, basal, 24 h, PK04 Diversity Set (AID 1180); settings: higher = more signal;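 also: RPMI8826 multiple myeloma cell line at 5000 cells per well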
[9] = target: E3 ubiquitin-protein ligase XIAP (Homo sapiens) (UniProt P98170); test: XIAP binders, primary screen, biophysical, small-molecule microarray, fluorescence 635 nm (AID 1181); settings: small-molecule microarray binding, higher = more signal;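 also: score merges 667 nm emission and signal to noise over triplicate slides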
[10] = system: XIP peptide (Xip251-270) binding; test: small-molecule binders of XIP peptide, primary screen, biochemical, small-molecule microarray, fluorescence 635/667 nm, 0.1 µg/mL protein (AID 1182); settings: fluorescent protein binding, 635 nm, higher = more signal, called active from +8 up or from −8 down
[11] = system: XIP peptide (Xip251-270); test: small-molecule binders of XIP peptide, primary screen, biochemical, small-molecule microarray, fluorescence 635/667 nm, 0.5 µg/mL protein (AID 1183); settings: small-molecule microarray binding, fluorescence 635 nm; higher = more signal
[12] = Plasmodium falciparum growth inhibition, primary screen, strain 3D7, DAPI fluorescence, 100 nL (AID 1184);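 also: parasites grown inside human red blood cells in medium with human serum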; settings: P. falciparum 3D7 growth, 3 d, higher = more signal
[13] = target: Homeobox protein Hox-A13 (Mus musculus) (UniProt Q62424); test: inhibitors of HoxA13-DNA binding, primary screen, biochemical, fluorescence polarization, labeled oligonucleotide (AID 1185); settings: 15 min, higher = more signal, called active from +8 up or from −8 down
[14] = inhibitors of hydroxyurea-induced Chk1 phosphorylation, primary screen, imaging, HeLa, phospho-Chk1 antibody, percent positive cells (AID 1186); settings: hydroxyurea-induced phospho-Chk1 immunofluorescence imaging, higher = more signal
[15] = inhibitors of hydroxyurea-induced Chk1 phosphorylation, primary screen, imaging, HeLa, phospho-Chk1 nuclear intensity (AID 1187); settings: hydroxyurea-induced phospho-Chk1 immunofluorescence imaging, higher = more signal

Dihydroorotate dehydrogenase (quinone), mitochondrial (Plasmodium falciparum (isolate 3D7)), sequence (Q08210 whole entry, looked up): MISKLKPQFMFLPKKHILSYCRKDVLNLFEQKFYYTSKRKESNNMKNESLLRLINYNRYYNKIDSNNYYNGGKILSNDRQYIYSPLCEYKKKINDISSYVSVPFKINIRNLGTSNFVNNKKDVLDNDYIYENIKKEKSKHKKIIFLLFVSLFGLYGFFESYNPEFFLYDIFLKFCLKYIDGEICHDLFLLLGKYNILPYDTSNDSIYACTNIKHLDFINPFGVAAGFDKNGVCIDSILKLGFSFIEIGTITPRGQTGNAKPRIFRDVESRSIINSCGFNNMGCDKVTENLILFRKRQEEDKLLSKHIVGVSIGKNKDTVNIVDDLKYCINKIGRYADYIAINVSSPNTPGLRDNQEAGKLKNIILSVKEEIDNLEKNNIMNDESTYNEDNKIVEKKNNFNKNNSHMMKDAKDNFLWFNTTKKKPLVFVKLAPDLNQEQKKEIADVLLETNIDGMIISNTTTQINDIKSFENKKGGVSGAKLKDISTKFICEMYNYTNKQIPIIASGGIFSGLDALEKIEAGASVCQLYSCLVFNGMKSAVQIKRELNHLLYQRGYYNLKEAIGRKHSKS
E3 ubiquitin-protein ligase XIAP (Homo sapiens), sequence (P98170 whole entry, looked up): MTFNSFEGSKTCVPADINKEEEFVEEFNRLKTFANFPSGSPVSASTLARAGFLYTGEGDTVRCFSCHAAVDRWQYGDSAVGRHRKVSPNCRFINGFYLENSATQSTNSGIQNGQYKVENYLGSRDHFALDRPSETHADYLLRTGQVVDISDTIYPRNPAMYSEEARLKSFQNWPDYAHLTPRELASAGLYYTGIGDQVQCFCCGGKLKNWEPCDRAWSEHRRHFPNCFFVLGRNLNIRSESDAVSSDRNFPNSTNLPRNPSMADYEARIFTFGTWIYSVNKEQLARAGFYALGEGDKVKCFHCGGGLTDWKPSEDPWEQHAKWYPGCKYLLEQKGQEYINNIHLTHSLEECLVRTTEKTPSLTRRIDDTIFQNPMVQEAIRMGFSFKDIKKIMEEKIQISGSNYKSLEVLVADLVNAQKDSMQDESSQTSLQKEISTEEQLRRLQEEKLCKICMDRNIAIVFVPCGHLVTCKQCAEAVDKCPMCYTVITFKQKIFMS
Homeobox protein Hox-A13 (Mus musculus), sequence (Q62424 whole entry, looked up): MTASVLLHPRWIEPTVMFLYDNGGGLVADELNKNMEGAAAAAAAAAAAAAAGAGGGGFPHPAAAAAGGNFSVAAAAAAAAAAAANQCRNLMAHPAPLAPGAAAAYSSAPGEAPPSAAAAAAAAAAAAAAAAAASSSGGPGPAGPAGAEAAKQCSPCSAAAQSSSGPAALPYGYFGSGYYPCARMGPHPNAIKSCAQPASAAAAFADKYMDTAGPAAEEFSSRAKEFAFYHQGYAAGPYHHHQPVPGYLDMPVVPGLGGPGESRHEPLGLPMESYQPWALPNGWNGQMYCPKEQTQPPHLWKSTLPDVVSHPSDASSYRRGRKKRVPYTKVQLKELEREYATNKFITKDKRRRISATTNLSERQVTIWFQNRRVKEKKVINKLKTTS

SMILES	z-score [1]	z-score [2]	z-score [3]	composite z-score [4]	z-score [5]	z-score [6]	z-score [7]	z-score [8]	composite z-score [9]	composite z-score [10]	composite z-score [11]	z-score [12]	z-score [13]	z-score [14]	z-score [15]
C=C(CCCC)C(=O)CC[C@@H](OC(=O)c1cccnc1)c1cccc(OCCO)c1	0.147	-1.41 (inactive)	-4.18 (inactive)	-1.57 (inactive)	0.0831 (inactive)	1.24 (inactive)	0.543 (inactive)	-4.13	-0.104	1.48 (inactive)	0.702	-2.81	-3.79 (inactive)	-0.279 (inactive)	-0.326 (inactive)
C=CCN1C(=O)[C@]2(O[C@H](CCn3cc(CCO)nn3)[C@@H]([Si](C)(C)c3ccc(OC)cc3)[C@@H]2C)c2cc(NC(=O)c3ccc(OC)cc3)ccc21	-1.89	-2.6 (inactive)	-4.32 (inactive)	1.31 (inactive)	1.23 (inactive)	1.8 (inactive)	0.797 (inactive)	-4.33	-0.104	1.02 (inactive)	0.18	-2.84	-4.21 (inactive)	-0.798 (inactive)	-0.823 (inactive)
CC(=O)NCCCC[C@@H]1NC(=O)[C@@H]2C[C@H](C(=O)NCCCCCCN(C)C)[C@H](c3ccc(O)cc3)N2C1=O	0.478	-0.574 (inactive)	1.12 (inactive)	0.266 (inactive)	0.662 (inactive)	0.325 (inactive)	0.249 (inactive)	0.912	0.103	1.9 (inactive)	0.852	-0.289	-0.0113 (inactive)	0.313 (inactive)	0.54 (inactive)
COc1cc2c(cc1OC)CN(C(=O)[C@@H]1[C@H]3C(=O)O[C@H](c4ccccc4)[C@H](c4ccccc4)N3[C@H](c3ccccc3OCCO)[C@@]13C(=O)Nc1ccccc13)CC2	0.193	1.34 (inactive)	0.255 (inactive)	-0.495 (inactive)	3.1 (inactive)	0.392 (inactive)	0.952 (inactive)	0.105	-0.127	1.79 (inactive)	0.829	-2.18	0.829 (inactive)	0.306 (inactive)	0.876 (inactive)
CCCNC(=O)[C@@H]1c2ccccc2C(=O)N(Cc2cc(F)cc(C(F)(F)F)c2)[C@H]1c1ccc(CO)cc1	0.527	-1.69 (inactive)	0.919 (inactive)	-0.0769 (inactive)	-1.41 (inactive)	1.4 (inactive)	0.576 (inactive)	1.72	-0.129	0.395 (inactive)	0.801	-0.43	-2.12 (inactive)	-0.438 (inactive)	-0.142 (inactive)
CO[C@H]1COC(=O)[C@@H](OCc2ccccc2)C=C[C@H](C)[C@@H](OC)COC(=O)[C@H](OCc2ccccc2)C=C[C@@H]1C	1.12	-2.2 (inactive)	1.6 (inactive)	-1.11 (inactive)	-3.47 (inactive)	0.422 (inactive)	-0.97 (inactive)	0.193	-0.148	-1.11 (inactive)	-0.267	0.313	0.371 (inactive)	–	–
C[C@]1(C(=O)NCc2ccccc2)c2ccccc2C(=O)N(Cc2cc(C(F)(F)F)cc(C(F)(F)F)c2)[C@H]1c1ccc(CO)cc1	-0.331	-1.35 (inactive)	0.865 (inactive)	-1.4 (inactive)	-2.4 (inactive)	1.04 (inactive)	0.528 (inactive)	1.12	-0.177	1.03 (inactive)	-0.105	-1.61	-1.78 (inactive)	-1.45 (inactive)	-2.06 (inactive)
COc1ccc(CCNC(=O)[C@@]2(c3ccc([N+](=O)[O-])cc3)CC(=O)N(C(C)C)[C@@H]2c2ccc(CO)cc2)cc1	0.483	-1.12 (inactive)	1.56 (inactive)	-0.704 (inactive)	-1.28 (inactive)	0.793 (inactive)	0.479 (inactive)	1.19	-0.154	1.25 (inactive)	-0.904	-0.303	-3.03 (inactive)	-0.322 (inactive)	-0.0259 (inactive)
CCN1C(C)=C(C(=O)OC)[C@@H](c2ccccc2)N2C(=O)[C@](O)(C(=O)OC)[C@@H](c3ccccc3)C(C(=O)c3ccccc3)=C12	2.22	-3.46 (inactive)	1.06 (inactive)	0.208 (inactive)	-0.785 (inactive)	1.55 (inactive)	1.39 (inactive)	1.57	-0.101	-0.176 (inactive)	0.283	0.245	-4.23 (inactive)	–	–
C=C(/C(=C/C[C@@H](OC(=O)c1ccncc1)c1ccc(CO)o1)c1cnc2ccccc2c1)C(C)C	0.0389	-2.58 (inactive)	0.558 (inactive)	-6.53 (inactive)	-0.475 (inactive)	1.4 (inactive)	0.811 (inactive)	1.17	0.374	1.11 (inactive)	0.766	-0.599	-4.89 (inactive)	-0.33 (inactive)	-0.232 (inactive)
CC(C)N1CC=CC23O[C@@H]4/C=C\CCCOC(=O)C4[C@H]2C(=O)N(CCCCCO)[C@@H]3C1=O (stereo partly specified)	0.46	-1.08 (inactive)	1.35 (inactive)	0.623 (inactive)	-0.354 (inactive)	1.26 (inactive)	1.29 (inactive)	1.13	0.973	-0.301 (inactive)	-1.95	-0.426	-4.61 (inactive)	-0.261 (inactive)	-0.128 (inactive)
O=[N+]([O-])c1ccc(C[n+]2ccc3ccc(O)cc3c2)o1	-0.104	-5.54 (inactive)	0.342 (inactive)	-2 (inactive)	-0.234 (inactive)	-0.55 (inactive)	-0.688 (inactive)	0.405	0.411	1.14 (inactive)	0.676	0.87	-5.47 (inactive)	-0.0465 (inactive)	-0.0404 (inactive)
C=CC[C@]1(C(=O)NCC(O)CO)N=C(c2ccc(OCCCO)cc2)O[C@H]1c1ccccc1 (stereo partly specified)	0.766	-1.49 (inactive)	0.776 (inactive)	-0.537 (inactive)	-1.07 (inactive)	1.44 (inactive)	0.199 (inactive)	1.01	-0.0102	0.654 (inactive)	0.124	-0.851	-5.04 (inactive)	-0.147 (inactive)	-0.0911 (inactive)
Cc1ccc(N2C(=O)c3ccccc3[C@@H](C(=O)NCc3ccccc3)[C@@H]2c2ccc(CO)cc2)nc1	0.138	0.0819 (inactive)	1.36 (inactive)	0.787 (inactive)	1.11 (inactive)	-0.0753 (inactive)	-0.0787 (inactive)	1.06	0.02	-0.337 (inactive)	-0.98	-0.432	-0.681 (inactive)	-0.639 (inactive)	-0.627 (inactive)
COCCOC(=O)N1C(=O)[C@@]2(c3cc(C#CC4(O)CCCCCC4)ccc31)[C@H](C(=O)N1CCCCCCC1)[C@H]1C(=O)O[C@H](c3ccccc3)[C@H](c3ccccc3)N1[C@@H]2c1ccc(O)cc1	0.1	-0.975 (inactive)	1.57 (inactive)	0.0505 (inactive)	0.322 (inactive)	0.286 (inactive)	0.264 (inactive)	0.868	0.154	0.888 (inactive)	0.683	-2.19	3.51 (inactive)	-0.169 (inactive)	0.085 (inactive)
CC/C=C/C(=O)N(C[C@@H]1CCCO1)[C@@H]1CC(C(=O)NCCO)=C[C@H](Oc2c(I)cc(CO)cc2OC)[C@H]1O	1.42	-2.91 (inactive)	1.08 (inactive)	-0.288 (inactive)	-2.02 (inactive)	2.39 (inactive)	1.03 (inactive)	0.209	-0.117	0.969 (inactive)	-0.769	-1.03	-5.37 (inactive)	1 (inactive)	1.11 (inactive)
CO[C@H]1O[C@H](CO)[C@@H](OC(=O)CCc2ccccc2)[C@@H]2OC(=O)[C@H](Cc3cccc(Br)c3)C/C=C/C[C@@H](Cc3cccc(Br)c3)C(=O)O[C@@H]12	1.13	-3.87 (inactive)	1.5 (inactive)	-0.578 (inactive)	-4.01 (inactive)	1.41 (inactive)	1.14 (inactive)	1.45	0.0356	0.0304 (inactive)	-0.107	-1.84	-2.42 (inactive)	-0.962 (inactive)	-1.1 (inactive)
O=C(NCC(O)CO)[C@]1(Cc2ccccc2)N=C(c2ccc(OCCCO)cc2)O[C@@H]1c1ccccc1 (stereo partly specified)	0.206	-3.32 (inactive)	1.71 (inactive)	0.287 (inactive)	-0.989 (inactive)	2.22 (inactive)	0.235 (inactive)	0.761	0.0251	1.61 (inactive)	0.776	-1.62	-4.2 (inactive)	-0.707 (inactive)	-0.655 (inactive)

Reference: PubChem BioAssay
